Screening data from PubChem.
NPSR antag: neuropeptide S receptor (human) antagonism, cAMP. AID 1461. 220,000 tested, 1% active. Potency, µM (top dose mostly 38.3 µM), without a hit: at the top dose activity change, negative = inhibition, hits mostly inhibitors. CHO-NPSR cells, cAMP TR-FRET, antagonist mode. Q6W5P4; also: nearly all actives have a fitted effect of over 50% in size
Target sequence (Q6W5P4 whole entry, looked up): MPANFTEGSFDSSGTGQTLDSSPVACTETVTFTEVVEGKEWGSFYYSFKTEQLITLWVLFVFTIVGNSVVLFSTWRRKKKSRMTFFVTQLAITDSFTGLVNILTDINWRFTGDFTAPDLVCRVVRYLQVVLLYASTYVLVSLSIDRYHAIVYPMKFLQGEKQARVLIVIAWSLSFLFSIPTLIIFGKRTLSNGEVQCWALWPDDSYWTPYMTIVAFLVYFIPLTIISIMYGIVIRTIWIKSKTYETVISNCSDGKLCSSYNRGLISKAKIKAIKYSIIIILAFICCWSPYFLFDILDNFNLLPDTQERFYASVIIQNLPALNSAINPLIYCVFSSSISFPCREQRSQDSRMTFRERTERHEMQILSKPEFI
HPGD block: HPGD (human) dehydrogenase inhibition | 150,000 tested, 4.3% active | purified HPGD, NADH fluorescence kinetic, PGE2 substrate | AID 894 | P15428 | Potency, µM, inactives show top-dose activity change, negative = inhibition, actives largely listed as inhibitors; active = well fitted inhibition curve with a large enough effect, not every such curve was filed as active; inconclusive = small, poorly fitted or top-dose-only effect, or another doubt; inactive = no such curve, though single readings can be large or run the other way
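20 nM HPGD preincubated 15 min at room temperature with compound in 50 mM Tris-HCl pH 8, 0.01% Tween 20. Started with 1 mM NAD+ and 30 uM prostaglandin E2; NADH fluorescence (360/450 nm) read 5 times over 30-s intervals, last minus first.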
Tau fibril FP: blocks human tau fibril formation measured by polarization. P10636. K18 P301L tau heparin fibrillization, Alexa594 FP, 6 h. Potency, µM (highest dose often 57.7 µM), for the others: top-dose activity, negative = inhibition, most hits filed as inhibitors. 280,000 tested, 0.39% active. AID 1468; also: nearly all actives have a fitted effect of over 55% in size
Target sequence (P10636 561-689 P618L limits assumed): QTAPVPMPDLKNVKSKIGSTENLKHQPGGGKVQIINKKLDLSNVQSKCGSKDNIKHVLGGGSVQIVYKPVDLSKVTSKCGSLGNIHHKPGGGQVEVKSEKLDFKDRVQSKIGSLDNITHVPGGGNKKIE
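Recombinant K18 P301L […], labeled with Alexa 594 at 0.24 uM over 15 uM unlabeled; heparin inducer 20 uM final; 37 C, 6 hr; FP endpoint.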
ALDH1A1 inh: inhibitors of human aldehyde dehydrogenase 1A1; Purified ALDH1A1, NADH fluorescence, propionaldehyde substrate; Potency, µM (doses to about 75.3 µM), for the others: at the top dose activity, negative = inhibition, usual class: inhibitors; 220,000 tested, 7.3% active; AID 1030; active = well fitted inhibition curve with a large enough effect, not every such curve was filed as active; inconclusive = small, poorly fitted or top-dose-only effect, or another doubt; inactive = no such curve, though single readings can be large or run the other way;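 also: plate controls were no enzyme wells and a reference inhibitor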
Tau fluor counter: counter-screen for tau fibril formation inhibitors | tau K18 P301L Alexa594 fluorescence, heparin fibrillization | 280,000 tested, 0.93% active | Potency, µM (highest dose often 57.7 µM), inactives show top-dose activity change, negative = decrease; also: nearly all actives have a fitted effect of over 55% in size
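Human K18 P301L tau (15 uM unlabeled plus 0.24 uM Alexa 594-labeled, final) in 100 mM sodium acetate pH 7 was mixed with compound and 20 uM heparin and incubated 6 hr at 37 C.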
Tau ThT inhib: tau fibrillization inhibition (ThT binding). P10636. recombinant tau K18 P301L (four-repeat tau fragment), heparin-induced fibrillization, ThT fluorescence. Potency, µM (series often up to 57.4 µM), inactives show top-dose activity, negative = inhibition, hits mostly inhibitors. 270,000 tested, 2.1% active. AID 1460; also: nearly all actives have a fitted effect of over 55% in size
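Tau K18 P301L fragment (15 uM unlabeled plus 0.24 uM Alexa 594-labeled) in 100 mM sodium acetate pH 7 with compound, fibrillization induced by 20 uM heparin for 6 hr at 37 C. Thioflavin T (30 uM) added, fluorescence read after 1 hr (ex 450, em 510 nm).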
Starred values were filed as active, the others as inactive; ? = inconclusive; / = no result shown; [ ] = another dose, or the depositor's remark. Sampled rows, rich in hits. Any-hit rate of the full collection: about 9.5%. Unless noted, calls follow the shape of the dose curve; as a rule, active = well fitted curve in the direction sought with a large enough effect; inconclusive = small, poorly fitted or top-dose-only effect, or another doubt; inactive = no such curve, though single readings can be large; an effect the other way counts as inactive or inconclusive. Unless noted, % is scaled to controls: 0 for no effect and ±100 for the full control effect; potency is read from the fitted curve at half-maximal effect.

SMILES | NPSR antag | HPGD block | Tau fibril FP | ALDH1A1 inh | Tau fluor counter | Tau ThT inhib
COc1ccc(Sc2ccc(/C=C3\C(=O)NN(c4ccccc4)C3=O)o2)cc1 | -54% | 16µM* | ? | ? | ? | 10µM*
CCOC(=O)C1=C(c2ccccc2)c2cc(OC)ccc2OC1C(=O)OCC (stereo unspecified) | / | -10% | 5%[81.3 µM] | ? | -10%[81.3 µM] | -8%[81.4 µM]
CN1CC2=Cc3ccccc3OC23Oc2ccccc2C=C3C1 | -18%[46.1 µM] | -1% | -7% | 11% | -19% | ?
Cc1cccc(NC(=O)c2c(NC(=O)C(F)(F)F)sc3c2CCCCC3)c1 | / | / | 11% | / | ? | 16µM*
C/C(=N\Nc1ccc(F)cc1)c1ccncc1 | -3% | -25% | -4% | 20µM* | -1% | 1%
Cc1sc(NC(=O)c2ccc(=O)n(C)n2)nc1-c1ccccc1 | 4% | / | 1% | 28µM* | -12% | ?
CC(C)CC(=O)O/N=C1\C(=O)N(Cc2ccc(Cl)cc2)c2ccc([N+](=O)[O-])cc21 | -26%[46.1 µM] | 14µM* | 1% | ? | ? | ?
CCc1nn2c(=O)cc(COC(=O)C3CCCCC3)nc2s1 | / | / | 3% | / | -3% | -5%
c1ccc(Nc2nc(-c3ccncc3)nc3ccccc23)cc1 | -23% | ? | -14% | ? | -14% | -6%
O=c1cc(-c2ccc(O)cc2)oc2ccc(O)cc12 | -1% | 20µM* | -12% | 4% | -5% | ?
O=C(NNC(=S)Nc1ccc(Br)cc1)c1ccc(N2CCOCC2)c([N+](=O)[O-])c1 | 5% | 35µM* | ? | 0.89µM* | ? | 13µM*
NC(=O)c1cccc(N=Cc2cc(Cl)cc(Cl)c2O)c1 | -39% | / | 11% | 18% | 4% | 1%
Cc1oc(C)c2c(=O)ccc3c(c12)OC(N)=C(C#N)C3c1ccccc1 (stereo unspecified) | -23%[46.1 µM] | -11% | ? | ? | ? | 25µM*
COc1ccc(Nc2cc(C)nc3ncnn23)c(OC)c1 | -6%[46.1 µM] | 16µM* | 3% | 11% | -3% | -4%
O=C(CSC1=NCCS1)N1CCCC1 | -2%[46.1 µM] | -13% | 0% | 0% | 0% | -2%
Cc1cc(C)cc(-n2ccnc2SCC(=O)Nc2cccc3ccccc23)c1 | / | / | -5% | / | -23% | ?
N#CCc1ccc(C(=O)c2ccccc2F)s1 | -25%[46.1 µM] | 20µM* | ? | -81% | ? | ?
CC(=O)OCC(=O)Nc1ccc(N=Nc2ccccc2)cc1 | -19%[46.1 µM] | ? | 3% | -6% | -22% | 8.9µM*
NNC(=O)c1csc(-c2cccc(C(F)(F)F)c2)n1 | 11% | / | 0% | 4.5µM* | 0% | -17%
Cn1c(=O)c(=O)n(C)c2cc(S(=O)(=O)N3CCc4ccccc43)ccc21 | -25%[46.1 µM] | -6% | 4% | 3% | -8% | -12%
O=C(Nc1ccc(SC(F)F)cc1)c1ccc2nccnc2c1 | -10%[46.1 µM] | -17% | -5% | ? | -13% | ?
O=C(c1ccncc1)N1CCC2(CCCN(c3ccccc3)C2)CC1 | / | -9% | / | -9% | / | /
COc1ccc(N2C(=O)CS/C2=N\C(=S)Nc2ccccc2)cc1 | 49% | / | 2% | ? | -3% | -7%
CCOC(=O)C1=C(C)N=c2s/c(=C\c3ccc(OCC(=O)O)cc3)c(=O)n2C1c1ccc(OC(C)C)cc1 (stereo unspecified) | -58% | 4.5µM* | ? | 8% | -3% | ?
Cc1ccccc1C(=O)NC(=S)Nc1ccc(S(=O)(=O)N(C)c2ccccc2)cc1 | -7%[46.1 µM] | -8% | -16% | 18µM* | ? | -7%
SMILES | NPSR antag | HPGD block | Tau fibril FP | ALDH1A1 inh | Tau fluor counter | Tau ThT inhib
Oc1ccc(/C=N/n2cnn(Cc3ccccc3Cl)c2=S)c(O)c1 | -8% | 20µM* | -7% | 20µM* | ? | -1%
c1ncc(-c2ccc3c(c2)OCO3)c(NCCc2cnc[nH]2)n1 | / | -23% | 2% | ? | -9% | -11%
COC(=O)c1ccc(Nc2cc(C)nc3nc(C)nn23)cc1 | 14% | -26% | 3% | 7% | -11% | -3%
Cc1ccc(CSc2nc3c(c(N(C)C)n2)CCCC3)cc1 | -23%[46.1 µM] | -11% | -5% | ? | -7% | -16%
COc1ccc(CCC(=O)NCCc2cn3c(C)csc3n2)cc1 | -9%[46.1 µM] | -6% | -1% | 18µM* | -10% | ?
CCN(CC)S(=O)(=O)c1ccc2c(c1)c(=O)c(C(=O)N1CCN(c3cc(C)ccc3C)CC1)cn2C | / | / | -6% | / | -23% | ?
